G9a inh: blocks human histone lysine methyltransferase G9a; Q96KQ7; hit rate 8.8% among 350,000; G9a H3K9 monomethylation, AlphaScreen, 2 h; Potency, µM (doses to about 102 µM), usual class: inhibitors; note: nearly all actives have a fitted effect of over 75% in size
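Using a bead-based AlphaScreen, monomethylated H3K9 product from 2 h room-temperature reactions (G9a 20 nM, peptide 500 nM, SAM 20 uM) was detected with 0.5 ug/mL rabbit anti-H3K9me1 antibody.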
BAZ2B inh: inhibitors of human BAZ2B bromodomain | Potency, µM (titrated, usually from 114 µM), most hits filed as inhibitors | AID 504333 | AlphaScreen BAZ2B-H3K14Ac peptide displacement | hit rate 4.4% among 360,000; note: nearly all actives have a fitted effect of over 60% in size
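Multi-concentration screen (max 110 uM) measuring displacement of acetylated histone H3 peptide from BAZ2B by AlphaScreen, using 50 nM protein, 50 nM peptide and 10 ug/mL streptavidin donor plus Ni-chelate acceptor beads.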
JMJD2A Tudor inh: inhibitors of human JMJD2A Tudor domain; O75164; AlphaScreen JMJD2A-Tudor / H3K4me3 peptide binding; Potency, µM (top dose mostly 114 µM), actives largely listed as inhibitors; hit rate 4.4% among 390,000; AID 504339; note: nearly all actives have a fitted effect of over 50% in size
Six1-Eya2 inh: blocks human Six1 binding to Eya2; AlphaScreen GST-Six1/His-Eya2 binding, biochemical; hits give low values; activity change, % (no concentration beside the values); hit rate 0.56% among 360,000; in the data active = activity change below about -65%; inconclusive = mostly about -30% to -63%
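Six1/Eya2 binding was read as AlphaScreen signal after compounds were pinned into GST-Six1 plus His-tagged Eya2 (5X stock 250/500 nM) in pH 8.0 Tris/NaCl/TCEP buffer, beads added, then incubated 1 h, 37 C, dark.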
CtBP-E1A blk: blocks the CtBP interaction with E1A. AlphaScreen GST-E1A/His-CtBP binding, 1536-well; hits give low values. activity change, % (test concentration not listed). hit rate 0.49% among 340,000; in the data active = activity change below about -65%; inconclusive = mostly about -30% to -63%
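Homogeneous bead-based format: GST-tagged E1A captured on glutathione donor beads, His-tagged CtBP on nickel acceptor beads; compounds precede bead addition by 2 h at 37 °C.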
HP1b chromo inh: inhibitors of HP1-beta chromodomain binding to methylated histone tails; Potency, µM (highest dose often 114 µM), hits mostly inhibitors; P83916; AlphaScreen HP1-beta / biotin-H3K9me3 peptide binding; hit rate 0.56% among 390,000; note: nearly all actives have a fitted effect of over 70% in size
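AlphaScreen: HP1-beta (50 nM) preformed 30 min with biotin-H3(1-18)K9me3 peptide (50 nM) in PBS pH 7.4, 0.01% Tween-20. Compound added for 30 min at RT, then streptavidin donor/nickel chelate acceptor beads (10 ug/mL) for 30 min.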
Large screens that a line does not name were inactive. Hits are enriched below; roughly 10% of the tested compounds scored in any of these assays. Unless noted, calls come from the whole dose curve; as a rule, active = well fitted inhibition curve with a large enough effect; inconclusive = small, poorly fitted or top-dose-only effect; inactive = no such curve, though single readings can be large or run the other way.

Cn1c(=O)c2nc(SCC(=O)Nc3cc(Cl)ccc3Cl)n(C)c2n(C)c1=O	none (no result: Six1-Eya2 inh, CtBP-E1A blk)
CCOC(=O)c1sc(NC(=O)OC)c(C(=O)OC)c1C	none
COc1ccc(-c2nnc3sc(-c4ccco4)nn23)cc1OC	G9a inh inconclusive
O=C(Oc1ccccc1O)c1cccc2ccccc12	G9a inh 45µM (no result: JMJD2A Tudor inh, Six1-Eya2 inh, CtBP-E1A blk, HP1b chromo inh)
O=C(CSc1ccc(-c2ccccn2)nn1)c1ccccc1	G9a inh inconclusive, BAZ2B inh 3.5µM, JMJD2A Tudor inh 7.1µM, Six1-Eya2 inh -86, CtBP-E1A blk -88
Cc1cc2cc(CNC(=O)c3ccc(C)c([N+](=O)[O-])c3)ccc2[nH]1	G9a inh 56µM, BAZ2B inh inconclusive, JMJD2A Tudor inh inconclusive
O=C(Nc1ccccn1)c1sc2cc([N+](=O)[O-])ccc2c1Cl	G9a inh 1.6µM, BAZ2B inh inconclusive, JMJD2A Tudor inh 56µM (no result: CtBP-E1A blk)
Cc1ccc(N/N=C(\C#N)C(=O)c2ccsc2)cc1	G9a inh inconclusive, BAZ2B inh inconclusive, JMJD2A Tudor inh 35µM (no result: CtBP-E1A blk)
CCCOc1cccc(C2C(C(=O)c3ccco3)=C(O)C(=O)N2c2nnc(C)s2)c1 (stereo not given)	G9a inh inconclusive
O=C1NC(=S)N/C1=C/c1cc([N+](=O)[O-])ccc1O	G9a inh 11.2µM
Cc1ccccc1NC(=O)Cc1nc(COC(=O)c2ccccn2)cs1	G9a inh 50µM
CCc1ccc(/C(C)=N/NC(=O)CNC(=O)/C=C/c2ccco2)cc1	JMJD2A Tudor inh 22.4µM, Six1-Eya2 inh inconclusive, HP1b chromo inh 22.4µM (no result: G9a inh, BAZ2B inh)
COc1ccc2[nH]c(-c3cccc(F)c3)cc(=O)c2c1	G9a inh inconclusive
Cc1ccc(CSc2nc(=O)c3c(n2C)NC(=O)CC3c2ccc(OC(C)C)cc2)cc1 (stereo not given)	none (no result: Six1-Eya2 inh, CtBP-E1A blk)
Cc1ccc(N(CC(=O)NC(C)(C)C)C(=O)CCC(=O)Nc2nccs2)c(C)c1	none
c1ccc(SCCCCNC2CCCC2)cc1	G9a inh 8.91µM, BAZ2B inh 56.2µM, JMJD2A Tudor inh 3.16µM
O=C(COC(=O)c1c[nH]c(=O)[nH]c1=O)Nc1ccccc1	none
CCCCOc1ccc(Cc2cnc(N)nc2N)cc1	none (no result: G9a inh)
Cc1cc(C)cc(N2CCn3c2nc2c3c(=O)n(Cc3ccc(Cl)cc3)c(=O)n2C)c1	none (no result: Six1-Eya2 inh, CtBP-E1A blk)
Oc1c(I)cc(I)c2cccnc12	G9a inh 50µM, JMJD2A Tudor inh 56µM, Six1-Eya2 inh -67, CtBP-E1A blk -73
COC(=O)c1ccc2c(c1)C(C)(C)C(/C=C/c1ccc(OC)c(OC)c1OC)=[N+]2C	BAZ2B inh inconclusive, JMJD2A Tudor inh 56µM
CC(C)C(c1nnnn1C(C)(C)C)N1CCOCC1 (stereo not given)	G9a inh 40µM, JMJD2A Tudor inh 40µM
Cc1ccc(N2C(S)=C(C#N)C(=O)NC2c2cccs2)cc1 (stereo not given)	G9a inh inconclusive (no result: CtBP-E1A blk)
Cc1ccccc1-c1n[nH]c(=S)n1/N=C/C=C/c1ccco1	G9a inh 2.2µM, BAZ2B inh 45µM, JMJD2A Tudor inh 18µM
CCOC(=O)C1=C(C)Nc2ccccc2N=C1NC(=O)/C=C/c1ccc(OC)cc1OC	none
Cc1cccc(-c2cc3nc4c(c(NCc5ccco5)n3n2)CCCC4)c1	JMJD2A Tudor inh 79µM
CCOc1ccc(NC(=O)NCCc2c(C)nn(C)c2C)cc1	none (no result: Six1-Eya2 inh, CtBP-E1A blk)
FC(F)(F)c1n[nH]c(=S)n1/N=C/c1ccco1	G9a inh 3.5µM, JMJD2A Tudor inh inconclusive
Cn1c(SCC(=O)c2ccc(O)c(O)c2)nnc1-c1ccccc1	BAZ2B inh inconclusive
Cc1c(Cl)c([N+](=O)[O-])nn1CC(=O)N1CCN(C23CC4CC(CC(C4)C2)C3)CC1	G9a inh 45µM
CN(C)/N=C/C=C1\CC/C(=C\c2ccc(Br)cc2)C1=O	G9a inh 50µM, BAZ2B inh inconclusive
O=C1NC[C@H](CCCCN2C[C@H](Cc3ccc(O)cc3)N(CCC3CCCCC3)C(=O)C2=O)N(CCC2CCCCC2)C1=O	none (no result: G9a inh, BAZ2B inh, JMJD2A Tudor inh, HP1b chromo inh)
COc1ccc([C@H]2C(C#N)=C([S-])N[C@](C)(O)[C@@H]2[n+]2ccccc2)cc1	G9a inh 14µM, JMJD2A Tudor inh 56µM (no result: CtBP-E1A blk)
O=C1NC(=S)N/C1=C/c1cccc([N+](=O)[O-])c1O	BAZ2B inh inconclusive
O=C(CSc1ccc(F)cc1)NCC1(N2CCOCC2)CCCCC1	none
COCCCn1cc(CN2CC(N3CCN(CCO)CC3)CS2(=O)=O)nn1 (stereo not given)	none (no result: G9a inh, BAZ2B inh, JMJD2A Tudor inh, HP1b chromo inh)
Cc1ccc[n+](C2C(c3ccc([N+](=O)[O-])cc3)C(C#N)=C([S-])NC2(O)C2CC2)c1 (stereo not given)	G9a inh 16µM, BAZ2B inh inconclusive
COc1ccc(CCNC(=O)c2ccc(CS(=O)(=O)Cc3ccc(C)cc3)o2)cc1OC	none (no result: G9a inh, BAZ2B inh, JMJD2A Tudor inh, HP1b chromo inh)
O=[N+]([O-])c1ccc(S(=O)(=O)N2CCN(Cc3ccco3)CC2)cc1	G9a inh inconclusive, BAZ2B inh 20µM, JMJD2A Tudor inh 8.91µM, HP1b chromo inh 22.4µM
O=c1[nH]c2ccc(Cl)cc2c(-c2ccccc2)c1N1CCOCC1	JMJD2A Tudor inh inconclusive
CC(=O)Nc1ccccc1-c1nc2ccc(C(=O)N3CCN(c4cccc(C)c4)C(C)C3)cc2[nH]c1=O (stereo not given)	G9a inh inconclusive
O=C(CN1CCN(CCN2C(=O)c3cccc4cccc(c34)C2=O)CC1)c1ccc(Cl)cc1	G9a inh 7.9µM (no result: JMJD2A Tudor inh, Six1-Eya2 inh, CtBP-E1A blk, HP1b chromo inh)
CCN(CC)CCNC(=O)C(Cl)=C1C(Cl)=C(Cl)C(Cl)=C1Cl	none (no result: G9a inh, BAZ2B inh)
COc1ccccc1-c1nnc(SC/C(O)=C(\C#N)c2nc3ccccc3[nH]2)n1C1CCCCC1	G9a inh 32µM, JMJD2A Tudor inh 89µM, HP1b chromo inh inconclusive
O=C(c1ccccc1)c1ccc2nc(N3CCN(c4ccc(F)cc4)CC3)c3nncn3c2c1	none (no result: Six1-Eya2 inh, CtBP-E1A blk)
O=C(Nc1c[nH]c2c(Cl)cccc2c1=O)N1CCN(c2ccccn2)CC1	none (no result: G9a inh)
Cc1ccc(-c2nc(CS(=O)CC(=O)NCc3ccc(F)cc3)c(C)o2)cc1 (stereo not given)	none (no result: CtBP-E1A blk)
CCOc1ccccc1C1C(C(=O)OC)=C(N)OC2=C1C(=O)CCC2 (stereo not given)	none
CCOC(=O)c1ccc(NC(=O)c2nsc3ccccc23)cc1	G9a inh 3.2µM (no result: Six1-Eya2 inh, CtBP-E1A blk)
Cc1ccccc1C(=O)NNC(=O)C(C)N1C(=O)c2ccccc2C1=O (stereo not given)	G9a inh 11.2µM
Cc1ccc(C2(c3ccccc3)NC(=O)N(CC(=O)NCc3ccco3)C2=O)cc1C (stereo not given)	G9a inh inconclusive (no result: CtBP-E1A blk)
COc1ccc(CCNC(=O)C(=O)NCC(c2cccs2)S(=O)(=O)c2cccs2)cc1 (stereo not given)	none (no result: Six1-Eya2 inh, CtBP-E1A blk)
Cc1[nH]c2ccccc2c1C(c1ccncc1)N1CCCCC1 (stereo not given)	G9a inh 35µM, BAZ2B inh inconclusive
CC(C)n1c(-c2ccccc2F)n[nH]c1=S	JMJD2A Tudor inh 4µM (no result: G9a inh)

Screening results as filed in PubChem.
